Our source for the binding signal values is publication PMC7862700, “An all-to-all approach to the identification of sequence-specific readers for epigenetic DNA modifications on cytosine”.

Holding throughout (assay): DAPPL (digital affinity profiling via proximity ligation, sequencing); 10 mM Tris-HCl pH 7.5, 50 mM NaCl, 1 mM DTT, 4% glycerol, room temperature, 30 min; GST-TFs on glutathione beads, 16-mer random dsDNA library, 0.1% formaldehyde crosslink after washing; high values mean tight binding
The target of one test is T1, FEV (Homo sapiens, UniProt Q99581 1-238).
T1 sequence: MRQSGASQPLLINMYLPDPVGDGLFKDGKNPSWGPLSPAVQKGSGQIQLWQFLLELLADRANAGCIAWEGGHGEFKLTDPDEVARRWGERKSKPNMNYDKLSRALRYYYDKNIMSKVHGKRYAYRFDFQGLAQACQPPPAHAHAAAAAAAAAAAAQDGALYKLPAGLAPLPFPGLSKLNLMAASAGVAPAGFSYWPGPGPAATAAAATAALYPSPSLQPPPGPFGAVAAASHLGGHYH
The settings on record: protein: recombinant; tags: N-terminal GST; dsDNA, one strand shown. An outline of the steps: (§1)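 In yeast, human transcription factors were expressed with a GST fusion, then pulled down on glutathione beads and given DNA barcodes. Pooled with a tag-only sample, they were exposed to 200 nmole of a 16-mer random double-stranded DNA library (Tris/NaCl/DTT/glycerol buffer, room temperature, 30 min), washed, crosslinked with 0.1% formaldehyde, proximity-ligated using BsaI/T4 ligase for 1 h at 37 °C, PCR-amplified and read on an Illumina NextSeq500. Each hexamer's frequency of reads for a factor, divided by the matching frequency for the tag-only sample, gives the binding signal.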

Another test has as its target ETV5 (Homo sapiens, UniProt P41161 1-510). To be noted: protein: recombinant; tags: N-terminal GST; dsDNA, one strand shown. A digest of the protocol:
as §1

In the next test the target is HSF1 (Homo sapiens, UniProt Q00613 1-529). The settings on record: protein: recombinant; tags: N-terminal GST; chain copies: 3; dsDNA, one strand shown. An outline of the steps: as §1
HSF1, sequence (Q00613 whole entry): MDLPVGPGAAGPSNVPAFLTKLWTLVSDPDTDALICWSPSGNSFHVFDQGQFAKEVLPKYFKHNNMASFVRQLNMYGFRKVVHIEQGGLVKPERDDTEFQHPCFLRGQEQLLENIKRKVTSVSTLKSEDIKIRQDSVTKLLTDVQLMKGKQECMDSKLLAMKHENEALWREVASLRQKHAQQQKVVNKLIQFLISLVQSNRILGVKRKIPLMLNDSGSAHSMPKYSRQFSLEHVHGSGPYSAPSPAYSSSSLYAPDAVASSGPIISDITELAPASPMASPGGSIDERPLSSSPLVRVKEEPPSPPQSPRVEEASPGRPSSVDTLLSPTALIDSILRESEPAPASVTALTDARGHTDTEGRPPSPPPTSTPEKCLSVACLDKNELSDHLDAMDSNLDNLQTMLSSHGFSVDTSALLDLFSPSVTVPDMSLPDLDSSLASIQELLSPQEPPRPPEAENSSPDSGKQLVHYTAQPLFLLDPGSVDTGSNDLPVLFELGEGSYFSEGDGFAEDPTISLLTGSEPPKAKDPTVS
The next test has as its target T2, SPIC (Homo sapiens, UniProt Q8N5J4 1-248).
T2 sequence: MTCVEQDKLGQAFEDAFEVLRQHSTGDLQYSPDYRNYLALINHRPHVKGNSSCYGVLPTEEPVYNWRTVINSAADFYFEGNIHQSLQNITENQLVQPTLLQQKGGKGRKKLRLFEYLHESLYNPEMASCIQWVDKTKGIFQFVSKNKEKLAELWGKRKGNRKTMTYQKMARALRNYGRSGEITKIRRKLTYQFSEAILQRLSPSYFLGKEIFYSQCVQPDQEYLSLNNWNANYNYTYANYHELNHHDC
The settings on record: protein: recombinant; tags: N-terminal GST; dsDNA, one strand shown. An outline of the steps:
as §1

A further test addresses ELF4 (Homo sapiens, UniProt Q99607 1-663). To be noted: protein: recombinant; tags: N-terminal GST; dsDNA, one strand shown. An outline of the steps:
as §1

For a further test, the target named is T3, ELK4 (Homo sapiens, UniProt P28324-2 1-405).
T3 sequence: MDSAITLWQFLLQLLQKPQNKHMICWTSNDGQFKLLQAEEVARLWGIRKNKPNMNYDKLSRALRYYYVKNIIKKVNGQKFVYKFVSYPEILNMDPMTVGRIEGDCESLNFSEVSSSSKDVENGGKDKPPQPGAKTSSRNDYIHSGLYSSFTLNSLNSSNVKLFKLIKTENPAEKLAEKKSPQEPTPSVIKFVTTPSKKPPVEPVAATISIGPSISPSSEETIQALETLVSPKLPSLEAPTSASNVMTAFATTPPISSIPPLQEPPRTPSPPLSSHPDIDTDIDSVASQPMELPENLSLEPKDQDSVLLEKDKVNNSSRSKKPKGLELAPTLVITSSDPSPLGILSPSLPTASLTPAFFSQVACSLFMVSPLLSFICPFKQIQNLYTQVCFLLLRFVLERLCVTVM
The settings on record: protein: recombinant; tags: N-terminal GST; dsDNA, one strand shown. A digest of the protocol: as §1

The target in another test is T4, ETV2 (Homo sapiens, UniProt O00321 1-342).
T4 sequence: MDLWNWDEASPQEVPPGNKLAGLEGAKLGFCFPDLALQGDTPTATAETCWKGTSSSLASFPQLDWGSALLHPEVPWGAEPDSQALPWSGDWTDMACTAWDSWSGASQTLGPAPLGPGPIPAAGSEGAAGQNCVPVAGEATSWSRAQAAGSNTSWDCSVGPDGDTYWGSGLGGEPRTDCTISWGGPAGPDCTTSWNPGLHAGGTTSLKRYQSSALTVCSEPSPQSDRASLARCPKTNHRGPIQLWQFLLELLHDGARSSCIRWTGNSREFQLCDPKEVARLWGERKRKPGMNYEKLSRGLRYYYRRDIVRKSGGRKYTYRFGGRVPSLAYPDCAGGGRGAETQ
The settings on record: protein: recombinant; tags: N-terminal GST; dsDNA, one strand shown. An outline of the steps:
as §1

The target in the next test is T5, ELF3 (Homo sapiens, UniProt P78545 1-371).
T5 sequence: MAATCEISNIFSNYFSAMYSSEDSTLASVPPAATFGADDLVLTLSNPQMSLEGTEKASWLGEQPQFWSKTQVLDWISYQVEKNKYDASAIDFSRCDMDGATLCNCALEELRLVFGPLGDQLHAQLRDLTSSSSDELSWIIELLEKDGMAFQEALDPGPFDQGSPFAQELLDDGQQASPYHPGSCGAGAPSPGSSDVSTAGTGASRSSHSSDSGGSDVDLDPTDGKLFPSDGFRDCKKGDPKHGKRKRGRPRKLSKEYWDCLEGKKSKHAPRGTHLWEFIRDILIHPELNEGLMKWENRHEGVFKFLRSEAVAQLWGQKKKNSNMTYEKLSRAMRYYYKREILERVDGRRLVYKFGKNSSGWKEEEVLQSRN
To be noted: protein: recombinant; tags: N-terminal GST; dsDNA, one strand shown. An outline of the steps:
as §1

A further test concerns the target CRX (Homo sapiens, UniProt O43186 1-299). The settings on record: protein: recombinant; tags: N-terminal GST; dsDNA, one strand shown. A digest of the protocol: as §1
The target in a further test is ETV1 (Homo sapiens, UniProt P50549 1-477). To be noted: protein: recombinant; tags: N-terminal GST; dsDNA, one strand shown. An outline of the steps:
as §1

ETV1, sequence (P50549 whole entry): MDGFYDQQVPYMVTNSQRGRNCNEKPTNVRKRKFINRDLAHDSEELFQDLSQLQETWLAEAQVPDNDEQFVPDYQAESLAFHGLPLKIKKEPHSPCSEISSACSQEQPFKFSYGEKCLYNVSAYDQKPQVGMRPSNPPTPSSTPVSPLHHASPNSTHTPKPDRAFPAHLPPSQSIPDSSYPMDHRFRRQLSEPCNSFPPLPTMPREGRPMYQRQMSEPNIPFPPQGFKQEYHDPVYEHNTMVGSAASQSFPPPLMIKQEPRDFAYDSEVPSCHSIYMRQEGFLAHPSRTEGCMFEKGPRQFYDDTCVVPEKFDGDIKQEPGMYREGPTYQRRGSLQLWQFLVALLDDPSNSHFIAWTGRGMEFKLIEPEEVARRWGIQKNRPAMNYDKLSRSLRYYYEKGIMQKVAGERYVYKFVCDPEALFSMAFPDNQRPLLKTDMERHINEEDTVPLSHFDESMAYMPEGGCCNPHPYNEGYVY
CRX, sequence (O43186 whole entry): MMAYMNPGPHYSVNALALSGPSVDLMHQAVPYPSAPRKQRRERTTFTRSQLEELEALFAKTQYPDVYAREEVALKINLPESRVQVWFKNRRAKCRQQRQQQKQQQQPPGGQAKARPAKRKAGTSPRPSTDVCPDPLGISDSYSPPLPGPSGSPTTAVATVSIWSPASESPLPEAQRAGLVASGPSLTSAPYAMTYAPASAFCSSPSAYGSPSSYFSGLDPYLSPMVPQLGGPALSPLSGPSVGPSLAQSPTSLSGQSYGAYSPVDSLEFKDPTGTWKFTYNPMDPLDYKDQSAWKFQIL
ELF4, sequence (Q99607 whole entry): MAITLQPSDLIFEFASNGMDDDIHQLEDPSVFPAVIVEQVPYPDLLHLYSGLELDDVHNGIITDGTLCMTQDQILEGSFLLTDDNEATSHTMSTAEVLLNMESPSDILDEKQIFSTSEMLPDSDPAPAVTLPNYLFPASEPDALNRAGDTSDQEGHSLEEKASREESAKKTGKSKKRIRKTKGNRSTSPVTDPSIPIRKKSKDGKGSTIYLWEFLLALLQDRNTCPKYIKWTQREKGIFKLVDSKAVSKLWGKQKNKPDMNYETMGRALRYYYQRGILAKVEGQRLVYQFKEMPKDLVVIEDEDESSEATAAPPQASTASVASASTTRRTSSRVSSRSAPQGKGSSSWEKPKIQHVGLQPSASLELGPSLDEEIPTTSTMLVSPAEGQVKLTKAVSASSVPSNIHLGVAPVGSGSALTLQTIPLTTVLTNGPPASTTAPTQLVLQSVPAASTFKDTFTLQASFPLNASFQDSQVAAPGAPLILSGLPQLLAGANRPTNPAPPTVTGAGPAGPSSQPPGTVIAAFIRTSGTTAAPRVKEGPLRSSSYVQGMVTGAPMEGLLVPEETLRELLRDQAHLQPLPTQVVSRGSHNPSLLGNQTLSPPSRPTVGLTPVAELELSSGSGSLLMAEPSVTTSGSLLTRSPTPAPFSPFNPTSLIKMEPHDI
ETV5, sequence (P41161 whole entry): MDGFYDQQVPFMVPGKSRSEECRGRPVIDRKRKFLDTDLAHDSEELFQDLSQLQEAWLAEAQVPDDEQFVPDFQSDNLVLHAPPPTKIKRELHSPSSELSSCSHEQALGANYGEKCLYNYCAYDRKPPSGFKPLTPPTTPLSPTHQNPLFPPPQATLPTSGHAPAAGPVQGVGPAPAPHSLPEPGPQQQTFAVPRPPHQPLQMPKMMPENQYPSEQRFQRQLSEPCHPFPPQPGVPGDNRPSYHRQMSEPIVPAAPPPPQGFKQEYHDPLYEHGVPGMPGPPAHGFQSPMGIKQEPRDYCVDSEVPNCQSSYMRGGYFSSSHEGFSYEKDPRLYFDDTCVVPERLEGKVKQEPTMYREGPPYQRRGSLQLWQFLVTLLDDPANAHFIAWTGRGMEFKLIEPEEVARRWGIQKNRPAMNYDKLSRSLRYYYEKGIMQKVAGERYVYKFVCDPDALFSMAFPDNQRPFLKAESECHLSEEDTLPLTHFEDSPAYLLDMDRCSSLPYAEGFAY

As for AATCAC, the binding signal with FEV was 1.09 fold enrichment (6-mer frequency, TF over GST control); in the test with ETV5, 1.14 fold enrichment (6-mer frequency, TF over GST control); in the test with HSF1, 1.08 fold enrichment (6-mer frequency, TF over GST control); with SPIC, 1.08 fold enrichment (6-mer frequency, TF over GST control); with ELF4, 1.09 fold enrichment (6-mer frequency, TF over GST control); in the test with ELK4, 1.11 fold enrichment (6-mer frequency, TF over GST control). Also, the binding signal in the test with ETV2 is 1.18 fold enrichment (6-mer frequency, TF over GST control); with ELF3, 1.12 fold enrichment (6-mer frequency, TF over GST control); with CRX, 1.3 fold enrichment (6-mer frequency, TF over GST control); in the test with ETV1, 1.08 fold enrichment (6-mer frequency, TF over GST control).
Take ATTCAC: the binding signal was 1.23 fold enrichment (6-mer frequency, TF over GST control) with FEV; 1.21 fold enrichment (6-mer frequency, TF over GST control) with ETV5; 1.13 fold enrichment (6-mer frequency, TF over GST control) in the test with HSF1; 1.1 fold enrichment (6-mer frequency, TF over GST control) in the test with SPIC; 1.31 fold enrichment (6-mer frequency, TF over GST control) with ELF4; 1.35 fold enrichment (6-mer frequency, TF over GST control) with ELK4. Also, the binding signal with ETV2 is 1.21 fold enrichment (6-mer frequency, TF over GST control); with ELF3, 1.27 fold enrichment (6-mer frequency, TF over GST control); with CRX, 1.14 fold enrichment (6-mer frequency, TF over GST control); with ETV1 it was 1.29 fold enrichment (6-mer frequency, TF over GST control).
Consider ACGACT, for which the binding signal is 1.28 fold enrichment (6-mer frequency, TF over GST control) with FEV; 1.15 fold enrichment (6-mer frequency, TF over GST control) in the test with ETV5; 1.2 fold enrichment (6-mer frequency, TF over GST control) with HSF1; 1.26 fold enrichment (6-mer frequency, TF over GST control) with SPIC; 1.23 fold enrichment (6-mer frequency, TF over GST control) in the test with ELF4; 1.39 fold enrichment (6-mer frequency, TF over GST control) in the test with ELK4. The binding signal with ETV2 is 1.27 fold enrichment (6-mer frequency, TF over GST control); with ELF3, 1.11 fold enrichment (6-mer frequency, TF over GST control); with CRX, 1.19 fold enrichment (6-mer frequency, TF over GST control); with ETV1, 1.29 fold enrichment (6-mer frequency, TF over GST control).
As to TTCAAC, the binding signal with FEV is 1.29 fold enrichment (6-mer frequency, TF over GST control); in the test with ETV5, 1.29 fold enrichment (6-mer frequency, TF over GST control); with HSF1 it was 1.14 fold enrichment (6-mer frequency, TF over GST control); in the test with SPIC it was 1.24 fold enrichment (6-mer frequency, TF over GST control); in the test with ELF4, 1.28 fold enrichment (6-mer frequency, TF over GST control); with ELK4, 1.33 fold enrichment (6-mer frequency, TF over GST control). Moreover, the binding signal with ETV2 was 1.31 fold enrichment (6-mer frequency, TF over GST control); with ELF3 it was 1.38 fold enrichment (6-mer frequency, TF over GST control); with CRX, 1.15 fold enrichment (6-mer frequency, TF over GST control); with ETV1, 1.35 fold enrichment (6-mer frequency, TF over GST control).
On to TCCCTA, for which the binding signal was 1.2 fold enrichment (6-mer frequency, TF over GST control) with FEV; 1.43 fold enrichment (6-mer frequency, TF over GST control) in the test with ETV5; 1.32 fold enrichment (6-mer frequency, TF over GST control) in the test with HSF1; 1.31 fold enrichment (6-mer frequency, TF over GST control) with SPIC; 1.31 fold enrichment (6-mer frequency, TF over GST control) in the test with ELF4; 1.19 fold enrichment (6-mer frequency, TF over GST control) with ELK4. Moreover, the binding signal in the test with ETV2 was 1.25 fold enrichment (6-mer frequency, TF over GST control); in the test with ELF3, 1.36 fold enrichment (6-mer frequency, TF over GST control); with CRX, 1.47 fold enrichment (6-mer frequency, TF over GST control); in the test with ETV1, 1.32 fold enrichment (6-mer frequency, TF over GST control).
CTTTTG: the binding signal with FEV was 1.3 fold enrichment (6-mer frequency, TF over GST control); with ETV5, 1.38 fold enrichment (6-mer frequency, TF over GST control); in the test with HSF1, 1.36 fold enrichment (6-mer frequency, TF over GST control); in the test with SPIC, 1.36 fold enrichment (6-mer frequency, TF over GST control); with ELF4 it was 1.42 fold enrichment (6-mer frequency, TF over GST control); with ELK4, 1.35 fold enrichment (6-mer frequency, TF over GST control). Besides, the binding signal in the test with ETV2 was 1.25 fold enrichment (6-mer frequency, TF over GST control); with ELF3, 1.39 fold enrichment (6-mer frequency, TF over GST control); in the test with CRX, 1.43 fold enrichment (6-mer frequency, TF over GST control); with ETV1 it was 1.3 fold enrichment (6-mer frequency, TF over GST control).
For the sequence CCTATG, the binding signal is 1.17 fold enrichment (6-mer frequency, TF over GST control) in the test with FEV; 1.28 fold enrichment (6-mer frequency, TF over GST control) with ETV5; 1.05 fold enrichment (6-mer frequency, TF over GST control) with HSF1; 1.1 fold enrichment (6-mer frequency, TF over GST control) with SPIC; 1.3 fold enrichment (6-mer frequency, TF over GST control) in the test with ELF4; 1.35 fold enrichment (6-mer frequency, TF over GST control) with ELK4. For the same sequence, the binding signal was 1.25 fold enrichment (6-mer frequency, TF over GST control) with ETV2; 1.52 fold enrichment (6-mer frequency, TF over GST control) with ELF3; 1.02 fold enrichment (6-mer frequency, TF over GST control) with CRX; 1.24 fold enrichment (6-mer frequency, TF over GST control) in the test with ETV1.
As for TTTTCC, the binding signal with FEV is 1.74 fold enrichment (6-mer frequency, TF over GST control); with ETV5, 1.92 fold enrichment (6-mer frequency, TF over GST control); with HSF1, 1.73 fold enrichment (6-mer frequency, TF over GST control); in the test with SPIC, 1.72 fold enrichment (6-mer frequency, TF over GST control); with ELF4, 1.84 fold enrichment (6-mer frequency, TF over GST control); in the test with ELK4 it was 1.62 fold enrichment (6-mer frequency, TF over GST control). The binding signal in the test with ETV2 is 1.88 fold enrichment (6-mer frequency, TF over GST control); with ELF3, 1.89 fold enrichment (6-mer frequency, TF over GST control); in the test with CRX, 1.44 fold enrichment (6-mer frequency, TF over GST control); in the test with ETV1 it was 1.65 fold enrichment (6-mer frequency, TF over GST control).
